Results as given in the supplement of paper PMC3334620.
The full ranking holds about 33,000 sequences; the median of “E-score (-0.5 to 0.5)” is about -0.016, and the highest 2% start at about 0.3. The list comes from a sample in which the highest values are over-represented; it also holds similar and randomly drawn sequences.

biological target: T1, Yer184c (UniProt P39961); assay: PBM E-score (8-mer binding enrichment) (E-score (-0.5 to 0.5)); higher = stronger / more preferred TF binding; settings: protein concentration: 100 nM; construct: GST-full length
T1 sequence: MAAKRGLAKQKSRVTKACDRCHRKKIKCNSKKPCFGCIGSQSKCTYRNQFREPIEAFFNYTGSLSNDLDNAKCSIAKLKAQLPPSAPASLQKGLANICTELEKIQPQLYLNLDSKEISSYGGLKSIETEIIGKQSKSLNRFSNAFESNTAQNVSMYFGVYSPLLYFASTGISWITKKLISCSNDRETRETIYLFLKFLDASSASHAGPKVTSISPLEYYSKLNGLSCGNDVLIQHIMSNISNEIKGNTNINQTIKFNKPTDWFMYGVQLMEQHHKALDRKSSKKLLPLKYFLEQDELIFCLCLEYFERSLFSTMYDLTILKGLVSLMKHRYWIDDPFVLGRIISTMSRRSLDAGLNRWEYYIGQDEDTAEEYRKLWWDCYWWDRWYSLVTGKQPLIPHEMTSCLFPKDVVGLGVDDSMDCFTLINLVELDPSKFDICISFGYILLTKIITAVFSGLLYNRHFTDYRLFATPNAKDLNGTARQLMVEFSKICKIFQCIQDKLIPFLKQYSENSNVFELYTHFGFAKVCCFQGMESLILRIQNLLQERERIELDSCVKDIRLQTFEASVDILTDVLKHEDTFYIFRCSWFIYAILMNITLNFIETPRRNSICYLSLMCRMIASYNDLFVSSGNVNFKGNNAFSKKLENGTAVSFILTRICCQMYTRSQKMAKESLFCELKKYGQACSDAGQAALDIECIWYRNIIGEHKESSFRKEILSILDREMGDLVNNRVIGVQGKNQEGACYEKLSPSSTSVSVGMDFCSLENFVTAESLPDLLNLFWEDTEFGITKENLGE
Experimental: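 Universal 'all 10-mer' protein binding microarrays (Agilent AMADID 015681) probed with GST-tagged S. cerevisiae TFs (full-length or DBD) made by in vitro transcription/translation (PURExpress), about 100-200 nM. Bound TF was detected with fluorescent anti-GST. Each ungapped 8-mer (which stands for itself and its reverse complement) is scored by the PBM enrichment score (E-score), a modified Wilcoxon-Mann-Whitney statistic from -0.5 to +0.5, computed with the Universal PBM Analysis Suite. Scale: above 0.35 generally sequence-specific binding.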

Row | Sequence | PBM E-score
1 | AAGCGACA | -0.0772
2 | GGCCGACC | 0.028
3 | GCATTCCC | -0.182
4 | TAAATTTA | 0.311
5 | AAGTATCC | 0.0522
6 | GGGAAGCA | -0.128
7 | GATCTGGA | -0.0474
8 | CAAACGGA | 0.267
9 | CAATATAA | 0.243
10 | CCCGGAAA | 0.396
11 | CAAGAATG | 0.103
12 | AACCGCGA | 0.225
13 | TCTCGGCA | 0.35
14 | TAATTATA | 0.322
15 | ATACACGG | 0.047
16 | CAGCCATG | -0.329
17 | ATACGGAA | 0.412
18 | CCTCAGCG | 0.0964
19 | CTACGGAA | 0.205
20 | CCGGCAAA | 0.374
21 | AAGTCTAA | -0.093
22 | AATTCCGA | 0.389
23 | ATGTGTCG | -0.0246
24 | GCAACGGA | 0.294
25 | CGCGCACA | 0.112

Row | Sequence | PBM E-score
26 | ACTGGCAA | -0.0748
27 | CGGAACCC | 0.279
28 | CTATTGCC | -0.131
29 | CCGGAATC | 0.336
30 | ATATATAT | 0.336
31 | TCGCTCAA | 0.047
32 | AGACGGAT | 0.195
33 | GCGCGGCA | 0.158
34 | CCAGCGGG | 0.134
35 | GATGTTCC | 0.239
36 | AAGCTCCT | -0.237
37 | GCTTCCTA | 0.0691
38 | CATCTCCC | -0.0754
39 | ACCCGAGC | 0.229
40 | GAGTGCAC | -0.0537
41 | CCTGCTGC | -0.143
42 | AGCCGCGG | 0.419
43 | AGAGGTTA | -0.0189
44 | AACCGGTC | 0.229
45 | GGCCGGGA | 0.292
46 | GCCGAAAC | 0.34
47 | AAACCGCC | 0.147
48 | AATTACCT | 0.0235
49 | TCCCGAAA | 0.196
50 | GCATTAAA | 0.149

Row | Sequence | PBM E-score
51 | AAGTTCCG | 0.307
52 | ATGGAGAC | -0.176
53 | ACGCCGCG | 0.0694
54 | ACCGAGCA | 0.225
55 | AATATATG | 0.153
56 | CCCTTTGA | -0.266
57 | ATTGTGAG | 0.09
58 | CCCCGGAG | 0.135
59 | ATGTCCGC | -0.0241
60 | AAATTCCG | 0.384
61 | GGGCCGAA | 0.243
62 | AGGAGCCG | 0.0636
63 | GTGTGGGA | -0.0509
64 | CGTATTGC | 0.0559
65 | GTCCGAAA | 0.316
66 | GGTCCGCA | 0.151
67 | AACCCGGC | 0.329
68 | AGCGGAAA | 0.27
69 | ATGCCGTC | 0.0209
70 | AGTACTGC | -0.177
71 | CTCCGGCA | 0.359
72 | ATCCGGAA | 0.418
73 | GAGAGGAC | -0.128
74 | CATGGTGC | -0.169
75 | ATGTAGAA | -0.0706

Row | Sequence | PBM E-score
76 | GCTTCCGA | 0.306
77 | AATTTTAA | 0.252
78 | ACGGAAAA | 0.309
79 | CGAACTTC | 0.13
80 | GAGGTGCC | 0.0277
81 | ACGTCGCT | -0.239
82 | GCCAACAC | 0.0745
83 | AACATCGA | 0.0284
84 | GCCGAGAC | 0.327
85 | CCCGAAAA | 0.263
86 | CGGGGGGA | -0.373
87 | GATCCGCA | 0.0531
88 | ACAGTAAG | -0.0845
89 | ACCCAATC | -0.00791
90 | GGGAACAC | 0.221
91 | AAAGATAT | 0.0801
92 | GCGGCCGC | 0.261
93 | GCATCCGA | 0.176
94 | GCGGCTCA | 0.2
95 | ATTTAGTC | 0.133
96 | TAATCGGA | 0.248
97 | AACCATCA | 0.0573
98 | GCCGGGGA | 0.0977
